Results on 40 compounds are retold here after PubChem BioAssay (NCATS).

Structures are written as SMILES. Results filed as inconclusive are left out. Active and inactive are the calls of the source. Calls come from the whole dose curve; as a rule, active = well fitted cell-killing curve with a large enough effect; inconclusive = small, poorly fitted or top-dose-only effect, or effect the other way; inactive = no such curve, though single readings can be large or run the other way.
Potency is the fitted concentration of half-maximal effect.

The nature of the experiment: Quantitative High-Throughput drug screen in 47 multiple myeloma cell lines against the NCATS MIPE library collection: KMS28BM_JCRB cell viability assay (AID 1919874). Note: nearly all actives have a fitted effect of over 35% in size. Particulars: CellTiter-Glo ATP, 48 h; series mostly up to 45.8 µM; viability, % of control: at the top concentration. The source says:
PI: Beverly A. Mock Ph.D.
Laboratory of Cancer Biology and Genetics,
Center for Cancer Research, National Cancer Institute,
National Institute of Health, Bethesda, Maryland
Drug resistance and disease progression are common in multiple myeloma (MM) patients, underscoring the need for new therapeutic combinations. […] We hypothesized that effective combinations would reduce MYC expression and enhance p16 activity. […] These preclinical data identify potentially useful drug combinations for evaluation in drug-resistant MM and reveal potential mechanisms of combined drug sensitivity.
Described herein is the primary MIPE qHTS used to cherrypick compounds. Validated compounds were then further tested for potential synergistic activiy.
[1] Peat TJ, Gaikwad SM, Dubois W, Gyabaah-Kessie N, Zhang S, Gorjifard S, Phyo Z, Andres M, Hughitt VK, Simpson RM, Miller MA, Girvin AT, Taylor A, Williams D, D'Antonio N, Zhang Y, Rajagopalan A, Flietner E, Wilson K, Zhang X, Shinn P, Klumpp-Thomas C, McKnight C, Itkin Z, Chen L, Kazandijian D, Zhang J, Michalowski AM, Simmons JK, Keats J, Thomas CJ, Mock BA. Drug combinations identified by high-throughput screening promote cell cycle transition and upregulate Smad pathways in myeloma. Cancer Lett. 2023 Aug 1;568:216284. doi: 10.1016/j.canlet.2023.216284. Epub 2023 Jun 24. PMID: 37356470; PMCID: PMC10408729.
SEQUENCE No. (e.g., 1, 2, 3, etc.); […] (e.g., Cells, Incubation, Reagent, etc.); VALUE and DESCRIPTION.
1; Cells; 5 uL; white, solid bottom 1536-well Greiner assay plate.
2; Compounds; 23 nL; Kalypsis pin tool (Wako USA) equipped with a 1536-well pin head to transfer to the assay plates.
3; Incubation; 48 hours; 37C incubation.
4; Reagent;5uL; CellTiter Glo (Promega).
5; Detector; 425V; Luminescence; Viewlux PerkinElmer.
NOTES (numbers refer to Sequence numbers above)
1. The cell-based screening methods employed in this study were like those previously published. Briefly, the corresponding myeloma cell lines were screened in 1,536-well plates with 500 cells, 5-uL per well for inhibition of cell viability (assessed by measuring ATP levels with CellTiterGlo).
2. NCATS MIPE 4.0 library of approved and investigational drugs were added using the Kalypsis pin tool. Wells treated with DMSO only for 100% viability and media only for 0% viability were used as controls.
3. The assay plates were covered and incubated for 48 hours in a 37C, 5% CO2 incubator with controlled humidity.
4. After 48 hours, CellTilter-GloTM luminescent substrate mix (Promega) reagent was added to the assay plate and plates we incubated for 5 min at room temperature.
5. Signal was measured as median relative luminescence units on a ViewLux (PerkinElmer) multiplate reader.
[1] Heske CM, Davis MI, Baumgart JT, Wilson K, Gormally MV, Chen L, Zhang X, Ceribelli M, Duveau DY, Guha R, Ferrer M, Arnaldez FI, Ji J, Tran HL, Zhang Y, Mendoza A, Helman LJ, Thomas CJ. Matrix Screen Identifies Synergistic Combination of PARP Inhibitors and Nicotinamide Phosphoribosyltransferase (NAMPT) Inhibitors in Ewing Sarcoma. Clin Cancer Res. 2017 Dec 1;23(23):7301-7311. doi: 10.1158/1078-0432.CCR-17-1121. Epub 2017 Sep 12. PMID: 28899971; PMCID: PMC6636827.
Background: ATP-based viability assays read luminescence as a measure of living cells.
Consider `CC(C)[C@H](O)C(=O)N[C@@H](C)C(=O)N[C@@H]1C(=O)N(C)CCc2ccccc21`, for which the “viability, % of control” value was 115% (inactive).
In the case of `O=C(NC[C@H](O)CO)c1ccncc1Nc1ccc(I)cc1F`, the “viability, % of control” value is 88.7% (inactive).
Consider `NC1(C(=O)N[C@@H](CCO)c2ccc(Cl)cc2)CCN(c2ncnc3[nH]ccc23)CC1`, for which the Potency is 0.372 µM (active).
With `Cc1ccccc1-n1c(Cn2nc(-c3cccc(O)c3)c3c(N)ncnc32)nc2cccc(C)c2c1=O`, the Potency is 7.43 µM (active).
In the case of `C[C@@]1(C(=O)Nc2ccc(F)nc2)CCCN1c1nc(Nc2cc(C3CC3)[nH]n2)c2cccn2n1`, the Potency is 0.0372 µM (active).
As to `Cc1ccc(NC(=O)c2ccc(CN3CCN(C)CC3)cc2)cc1Nc1nc(-c2cccnc2)cs1`, the Potency was 20.9 µM (active).
Take `CC1(COc2ccc3c(c2)ncn3-c2ccc3cccc(N4CCC(N)CC4)c3n2)COC1`: the Potency was 0.372 µM (active).
Same read-out and setting: to `COc1cc2nc(-c3cc(F)ccc3O)nc(N[C@@H]3CNC[C@@H]3C(C)(C)O)c2cc1OC` belongs 4.18 µM (active); to `COc1cc2c(cc1Cc1cccc(Cl)c1F)c(=O)c(C(=O)O)cn2[C@H](CO)C(C)C`, 23.5 µM (active).
Consider `C[C@H]1COC2=C1C(=O)C(=O)c1c2ccc2c1CCCC2(C)C`, for which the “viability, % of control” value was 89% (inactive).
Consider `CC(C)(OCc1nn(Cc2ccccc2)c2ccccc12)C(=O)O`, for which the “viability, % of control” value is 107% (inactive).
`NC[C@H]1O[C@H](O[C@@H]2[C@@H](O)[C@@H](O[C@H]3O[C@H](CO)[C@@H](O)[C@H](N)[C@@H]3O)[C@H](N)C[C@@H]2N)[C@H](O)[C@@H](O)[C@H]1O`: the “viability, % of control” value was 124% (inactive).
As for `CNC(=O)[C@H](CC1=CN=C2C=CCC=C12)NC(=O)[C@@H](CC(=O)NO)CC(C)C`, the Potency is 5.9 µM (active).
Same read-out and setting: to `COc1ccc(-c2oc3c(CC=C(C)C)c(O)cc(O)c3c(=O)c2O)cc1` belongs 3.72 µM (active).
For `COc1cc(CNC(=O)CCCCC=CC(C)C)ccc1O`, the “viability, % of control” value is 130% (inactive).
Same read-out and setting: to `CC(=O)O[C@]1(C(C)=O)CC[C@H]2[C@@H]3C=C(Cl)C4=CC(=O)[C@@H]5C[C@H]5[C@]4(C)[C@@H]3CC[C@@]21C` belongs 93% (inactive).
In the case of `CC1=C(CC(=O)O)c2cc(F)ccc2C1=Cc1ccc(S(C)=O)cc1` (stereo not given), the Potency is 9.35 µM (active).
As for `Cc1cn([C@@H]2C[C@@H](O)[C@H](CO)O2)c(=O)[nH]c1=O`, the “viability, % of control” value was 122% (inactive).
For the compound `O=C(O)C1=CC(O)C(O)[C@H](O)C1` (stereo not given in full), the “viability, % of control” value is 123% (inactive).
Consider `CN(C)c1ccc(-c2nc3ncc(Cl)c(N4CCN(CC(=O)Nc5nccs5)CC4)c3[nH]2)cc1`, for which the Potency was 2.35 µM (active).
For `Nc1ncnc2c1ncn2[C@@H]1O[C@H](CO)[C@@H](O)[C@@H]1O`, the Potency was 0.935 µM (active).
`Cc1ccc(S(=O)(=O)OCC(=O)Nc2ccc(C(=O)O)c(O)c2)cc1`: the “viability, % of control” value is 102% (inactive).
Regarding `CNC(=O)c1ccc2c(C(=Nc3cccc(CN(C)C)c3)c3ccccc3)c(O)[nH]c2c1`, the Potency is 8.33 µM (active).
In the case of `CCCCC(F)(F)[C@@]1(O)CC[C@H]2[C@H](CC(=O)[C@@H]2CCCCCCC(=O)O)O1`, the “viability, % of control” value was 109% (inactive).
Take `CCCCC[C@H](O)C=C[C@H]1[C@H](O)CC(=O)[C@H]1CCCCCCC(=O)O`: the “viability, % of control” value was 108% (inactive).
Same read-out and setting: to `O=C1C(CCC(O)c2ccc(F)cc2)C(c2ccc(O)cc2)N1c1ccc(F)cc1` (stereo not given) belongs 107% (inactive).
Turning to `C[C@]12CC[C@@H]3c4ccc(O)cc4CC[C@H]3[C@H]1[C@@H](O)[C@@H](O)[C@H]2O`, the “viability, % of control” value was 106% (inactive).
The same measure, in the same setting: to `Cn1c(=O)c(-c2c(Cl)cccc2Cl)cc2cnc(Nc3cccc(C(=O)O)c3)nc21` belongs 111% (inactive).
Take `CC(C)C[C@@H](C(=O)N[C@H](C(=O)OC1CCCC1)c1ccccc1)[C@H](O)C(=O)NO`: the Potency was 20.9 µM (active).
For the compound `CCC(=C(c1ccc(O)cc1)c1ccc(OCCNC)cc1)c1ccccc1`, the Potency is 23.5 µM (active).
Turning to `CN[C@@H](C)[C@H]1[C@H](O)C[C@@]2(C)[C@@H]3CC[C@H]4C(C)(C)[C@@H](NC)CC[C@@]45C[C@@]35CC[C@]12C`, the “viability, % of control” value is 109% (inactive).
Regarding `CC(C)(C)c1nc(-c2cccc(NS(=O)(=O)c3c(F)cccc3F)c2F)c(-c2ccnc(N)n2)s1`, the “viability, % of control” value is 128% (inactive).
`CCOC(=O)N1CCN([N+]([O-])=NOc2cc(ON=[N+]([O-])N3CCN(C(=O)OCC)CC3)c([N+](=O)[O-])cc2[N+](=O)[O-])CC1`: the Potency is 7.43 µM (active).
In the case of `C=C[C@@H]1CN2CCC1C[C@@H]2C(O)c1ccnc2ccc(OC)cc12` (stereo not given in full), the “viability, % of control” value was 87.3% (inactive).
`Clc1ccc(COC(Cn2ccnc2)c2ccc(Cl)cc2Cl)c(Cl)c1` (stereo not given): the Potency was 20.9 µM (active).
`COc1ccc(-c2cc3nccn3c(Nc3ncccc3C(N)=O)n2)cc1OC`: the Potency was 6.62 µM (active).
On the same count and under the same terms, to `Nc1nc(Cl)nc2c1ncn2[C@@H]1O[C@H](CO)[C@@H](O)[C@H]1F` belongs 0.0235 µM (active).
With `O=C1Nc2ccc(I)cc2C1=Cc1cc(Br)c(O)c(Br)c1`, the “viability, % of control” value was 111% (inactive).
Consider `N#Cc1c(N(CC(=O)O)CC(=O)O)sc(C(=O)O)c1CC(=O)O`, for which the “viability, % of control” value was 113% (inactive).
On to `CCC[C@@H](NC(=O)[C@@H]1[C@H]2CCC[C@@H]2CN1C(=O)[C@@H](NC(=O)[C@@H](NC(=O)c1cnccn1)C1CCCCC1)C(C)(C)C)C(=O)C(=O)NC1CC1`, for which the Potency is 18.7 µM (active).
